Assay results reported in PubChem BioAssay AID624351 (Southern Research Specialized Biocontainment Screening …, 2012).
Out of some 2,400 compounds screened, about 1,400 (58%) were called active. The set was probably picked from earlier hits. The list shows a part of the results. Unmarked numbers belong to inactive results.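 How the source made its calls: active means inhibition of 30% or more at any tested dose; inconclusive means primary hits over the limit that were never retested; inactive means the rest.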

Assay: ADP Hunter readout inhibition without MgcRacGAP – biochemical, coupled enzyme counter-screen, artefact control for MgcRacGAP inhibitor project, dose response (AID 624351);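 further: signal is the ADP detection kit reading of free GDP without any GAP enzyme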;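 on inhibition: 0% = median positive control wells and 100% = median negative control wells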
Details: fluorescence, no MgcRacGAP; series mostly up to 80 µM; inhibition: at the top concentration

| SMILES | IC50 | inhibition |
| --- | --- | --- |
| CN1/C(=N\O)c2cccc3cccc1c23 | 54 µM (active) | – |
| COc1cc(/C=N/N=C2\CC3CCC2(C)C3(C)C)ccc1O (stereo not drawn) | 45.7 µM (active) | – |
| COc1ccc(S(=O)(=O)/N=C2\C=C(Nc3ccc(O)cc3)C(=O)c3ccccc32)cc1 | 52 µM (active) | – |
| Oc1ccc(-c2csc(Nc3cccnc3)n2)cc1 | 15.8 µM (active) | – |
| CCCN1C(=O)/C(=C/c2cc(C)n(C)c2C)SC1=Nc1ccc(OCC)cc1 | – | -18.7% |
| CC1CCCCN1CC(=O)Nc1ccc(N2CCCCCC2)cc1 (stereo not drawn) | – | 11.7% |
| Oc1ccc(Br)cc1C=Nc1ccc2[nH]ncc2c1 | 48.2 µM (active) | – |
| CC[n+]1ccc(/C=C/c2ccc(N(C)C)cc2)c2ccccc21 | 47 µM (active) | – |
| O=C(c1ccccc1)c1ccc(C(=O)N2CCN(c3ccc(O)cc3)CC2)cc1 | 39 µM (active) | – |
| O=C(c1ccccc1)c1coc2ccc(O)c(Cl)c12 | 77.5 µM (active) | – |
| COc1cc(/C=N/NC(=O)c2cn(-c3cccc(C)n3)cn2)ccc1O | 37.3 µM (active) | – |
| O=[N+]([O-])c1cccc(/C=N/n2c(-c3cccnc3)n[nH]c2=S)c1 | 24.9 µM (active) | – |
| CC1(C)CC(=O)C(C=Nc2ccc(O)cc2)=C(O)C1 | 17.4 µM (active) | – |
| O=C1CSC(=Nc2ccc(O)cc2)N1c1ccc(O)cc1 | 56.7 µM (active) | – |
| O=C(Nc1ccc(O)cc1)c1ccccc1OCc1ccccc1 | 44.8 µM (active) | – |
| CCCc1nc2ccccc2c(=O)n1/N=C/c1ccc(O)c(O)c1 | 41.7 µM (active) | – |
| O=c1c2c(nc3cc(-c4ccccc4)[nH]n13)CCS2 | – | -9.07% |
| Oc1ccc(Nc2ncnc3c2oc2ccccc23)cc1 | 20 µM (active) | – |
| Cc1ccc(-c2ccc(/C=C3\C(=O)ON=C3c3ccccc3)o2)c([N+](=O)[O-])c1 | – | 3.06% |
| C/C(=N\Nc1cccc2cccnc12)c1ccc[nH]1 | – | 20.1% |
| Cc1ccc(S(=O)(=O)Oc2ccc(/C=C3\C(=N)N4N=C(S(C)(=O)=O)SC4=NC3=O)cc2)cc1 | – | 0.72% |
| Cc1ccsc1/C=N/Nc1nc2ccccc2[nH]1 | 26 µM (active) | – |
| FC(F)(F)c1cccc(N2CCC(N=CN3CCCCCC3)=N2)c1 | 50 µM (active) | – |
| O=c1[nH]c2ccccc2n2c(=S)[nH]nc12 | 78.8 µM (active) | – |
| COc1ccccc1/C=C(/C(=O)OCC(=O)Nc1ccc(N(C)C)cc1)c1ccccc1 | 66.3 µM (active) | – |
| CC1NC(C)c2c(ccc3ccccc23)O1 (stereo not drawn) | – | 20.8% |

| SMILES | IC50 | inhibition |
| --- | --- | --- |
| Oc1ccc(Cc2ccc(Cl)cc2)c(O)c1 | 78 µM (active) | – |
| Nc1cccc2c(O)cc(S(=O)(=O)O)cc12 | – | 15.9% |
| CCN(CC)S(=O)(=O)c1cccc(C(=O)N/N=C/c2ccc(OC)c(O)c2)c1 | 81.2 µM (active) | – |
| Cc1cc(C(=O)NNC(=O)/C=C/c2ccco2)c(C)o1 | – | -9.14% |
| Cc1csc(=O)n1CC(=O)OC(C)C(=O)Nc1ccc(N(C)C)cc1 (stereo not drawn) | 56.8 µM (active) | – |
| Cn1cccc1CC(=O)N/N=C/C=C/c1ccco1 | – | -26.5% |
| CCOC(=O)/C(C#N)=C1\C(=O)N(Cc2ccccc2)c2ccccc21 | – | 4.02% |
| Cc1ccc(CCC(=O)Nc2ccc(N(C)C)cc2)o1 | 57.5 µM (active) | – |
| CC(C)NCC(=O)Nc1c2c(nc3ccccc13)CCC2 | – | 22.6% |
| COc1cc(/C=N\NC(=O)CNC(=O)C2COc3ccccc3O2)ccc1O (stereo not drawn) | 35.8 µM (active) | – |
| O=C(O)C1Nc2c(O)cc(Cl)c([N+](=O)[O-])c2C2C=CCC12 (stereo not drawn) | – | -30.6% |
| COc1ccc2c(C)cc3n[nH]c(=S)n3c2c1 | 15.8 µM (active) | – |
| CCOc1cc(/C=N/NC(=O)CCn2nc(C)cc2C)ccc1O | 58.5 µM (active) | – |
| COC1=C(Br)C(=O)c2nc(C)ccc2C1=O | – | -0.53% |
| O=C1C(=Cc2ccco2)CCC1=Cc1ccco1 | – | -16.6% [at 10 µM] |
| O=c1oc(-c2ccc(O)c(O)c2)cc2cccc(O)c12 | 20.7 µM (active) | – |
| Oc1cccc2c(NC(=S)Nc3ccc(OC(F)F)cc3)cccc12 | 83.5 µM (active) | – |
| COc1cccc(OC)c1C(=O)N1CCN(Cc2ccc3c(c2)OCO3)CC1 | – | 18% |
| COc1ccc(Oc2cn[nH]c2-c2ccc(O)cc2O)cc1 | 29.9 µM (active) | – |
| Cc1cccc(N2C(S)=C(C#N)C(=O)NC2c2cccs2)c1 (stereo not drawn) | – | 6.48% |
| Cc1ccc(C2C=NN(c3ccccc3)C2=O)cc1 (stereo not drawn) | 78.2 µM (active) | – |
| CCOc1ccccc1CN(CCc1ccc2c(c1)OCO2)Cc1ccccn1 | – | 17.6% |
| COc1cccc(OC)c1OCCNC(C)(C)C | – | 8.19% |
| CCN1CCN(Cc2ccc(NC(=O)c3ccc(C)c(/C=C/c4cnc(Nc5cc(N6CCNCC6)nc(C)n5)cn4)c3)cc2C(F)(F)F)CC1 | – | -0.63% |
| CCn1c2ccccc2c2cc(CNCc3ccc(OC)cc3OC)ccc21 | – | 7.53% |
| CCOC(=O)C(NC(=O)N(C)C)(Nc1sc(C)c(CC)c1C#N)C(F)(F)F (stereo not drawn) | – | 26.6% |

| SMILES | IC50 | inhibition |
| --- | --- | --- |
| COc1ccc(C2NC(=O)C(C#N)=C(S)N2c2ccc(C)cc2)cc1OC (stereo not drawn) | – | 3.19% |
| COc1ccc(C)cc1NC(=O)C(NCC(O)c1ccccc1)c1ccccc1 (stereo not drawn) | – | 25.3% |
| Cc1ccc(COC(=O)Cc2coc3cc(O)ccc23)cc1 | 28.9 µM (active) | – |
| O=C(c1c(Cl)cccc1Cl)N1CCN(c2cccc3[nH]ccc23)CC1 | 50.9 µM (active) | – |
| COc1cc(/C=N/Nc2nc(N3CCCC3)nc(N3CCCC3)n2)ccc1O | 79.1 µM (active) | – |
| CCCCCCCCCCCCCCCC[n+]1ccccc1 | – | 4.98% |
| O=C(CCCCCNC(=O)c1ccccc1)N/N=C/c1ccc(O)cc1O | 71 µM (active) | – |
| Cc1cccc(N2CCC(N=CN(C)C)=N2)c1 | 27.8 µM (active) | – |
| Oc1ccc(/C=N/Nc2ccnc3cc(Cl)ccc23)cc1O | 40.3 µM (active) | – |
| COc1cccc(C(=O)N2CCN(C3CCCCC3)CC2)c1 | – | 11.9% |
| CCN(CC)CCOC(=O)c1ccc(N/C=C(/C#N)c2nc(-c3ccc4c(c3)OCO4)cs2)cc1 | – | 5.24% |
| CC/C(=N\O)c1ccc(O)c(OC)c1 | 61.2 µM (active) | – |
| Oc1ccc(Nc2ccnc3cc(Cl)ccc23)cc1 | 26.3 µM (active) | – |
| OC(CNCC1COc2ccccc2O1)COCc1cccs1 (stereo not drawn) | – | 17.8% |
| CN(C)c1ccc(N/C=C/C(=O)C(C)(C)C)cc1 | 7.04 µM (active) | – |
| C=CCc1c(C)nc(-c2ccccc2)nc1Nc1ccc(O)cc1 | 41.3 µM (active) | – |
| CC(C)C1N=C2c3ccccc3N=C(SCC(=O)c3ccc(O)c(O)c3)N2C1=O (stereo not drawn) | 34.7 µM (active) | – |
| COc1cc2nc(=S)n3[nH]c(CCn4nc(C)cc4C)nc3c2cc1OC | 19.6 µM (active) | – |
| Oc1ccc(/C=N\Nc2cc(N3CCOCC3)nc(N3CCOCC3)n2)c(O)c1 | 76.4 µM (active) | – |
| COc1cc(/C=N/Nc2nncn2/N=C/c2ccc(O)c(OC)c2)ccc1O | 39 µM (active) | – |
| CCn1c(C)nc2cc(C(=O)N/N=C/c3ccc(O)cc3)ccc21 | 81.6 µM (active) | – |
| O=[N+]([O-])c1ccccc1OCCNCc1ccccc1 | – | -0.42% |
| CCOc1cc(/C=N/NC(=O)c2cc(C3CC3)[nH]n2)ccc1O | 56.1 µM (active) | – |
| CCN1/C(=C/c2ccc3cc(C)ccc3[n+]2CC)Sc2ccccc21 | – | 9.82% |
| Nc1ccc(N2CCN(c3ccc(F)cc3)CC2)cc1 | 19.9 µM (active) | – |
| O=C(Nc1ccc(C2=NCCN2)cc1)c1ccc(C(=O)Nc2ccc(C3=NCCN3)cc2)c([N+](=O)[O-])c1 | – | 3.21% |

| SMILES | IC50 | inhibition |
| --- | --- | --- |
| Cc1c(NC(=O)CN2CC(C)OC(C)C2)c(=O)n(-c2ccccc2)n1C (stereo not drawn) | – | 22.8% |
| O=C1c2ccccc2C(=O)C1c1ccc(O)cc1 | 81.3 µM (active) | – |
| COc1cc(OC)c(OC)cc1CN1CCN(C(=O)c2cccc3ccccc23)CC1 | – | 17.1% |
| CC(=O)Nc1cccc2cc(O)ccc12 | 35.8 µM (active) | – |
| COc1ccc(NCc2ccsc2)cc1 | 28.9 µM (active) | – |
| COc1cc(/C=N/NC(=S)Nc2cccc(C(=O)O)c2)ccc1O | 46.3 µM (active) | – |
| CCC(C)n1c(=S)[nH]c2c(sc3ccc([N+](=O)[O-])cc32)c1=O (stereo not drawn) | 58.8 µM (active) | – |
| Cc1sc2ccc3sccc3c2[n+]1C | – | 0.22% |
| C=CCc1cc(Cl)ccc1OCCN(C)C | – | 18.7% |
| CCCCNc1cc(NC(C)=O)cc2cc(OC)c(OC)cc12 | 52.3 µM (active) | – |
| COc1ccc2[nH]c3c(=O)n(Cc4ccc(C(=O)N5CCC(C(N)=O)CC5)cc4)c(=S)[nH]c3c2c1 | 37.6 µM (active) | – |
| C#CCOCCOCCOCCNc1nc(N2CCN(C(=O)[C@H](CCCCN)n3cc(CN)nn3)CC2)nc(N2CCN(C(=O)[C@H](CCCCN)n3cc(CN)nn3)CC2)n1 | – | 3.07% |
| CCN(CC)CC(C)(C)C(=O)/C=C/c1ccc(/C=C/C(=O)C(C)(C)CN(CC)CC)cc1 | – | 2.34% |
| COc1ccc(CN2CCCN(C)CC2)c(OC)c1C | – | 16.2% |
| Cc1cc(NS(=O)(=O)c2ccc(Nc3nc(-c4ccc(O)cc4)cs3)cc2)no1 | 30.2 µM (active) | – |
| COc1ccccc1OCCCCCCN1CCOCC1 | – | 11.7% |
| Cc1ccc2oc(=O)c(/C=C(\O)c3ccccc3)nc2c1 | 59.2 µM (active) | – |
| Cc1ccn2c(Nc3ccc4c(c3)OCO4)c(-c3ccc(O)cc3)nc2c1 | 32.4 µM (active) | – |
| N/C(=N\N=C\c1ccc(O)cc1)c1nonc1N | 31.1 µM (active) | – |
| COc1cc(/C=C/C(=O)OCC(=O)c2ccc[nH]2)ccc1O | 25.9 µM (active) | – |
| CC(C)c1ccc(NC(=O)CNCC(c2ccccc2)N(C)C)cc1 (stereo not drawn) | – | 18.8% |
| COc1ccc2c(c1OC)C(=O)OC2CC(=O)c1ccc(O)c(O)c1 (stereo not drawn) | 58.7 µM (active) | – |
| Clc1cc(Cl)c(OCCCCn2cncn2)c(Cl)c1 | – | 12.8% |
| COc1ccc(NCc2cc(=O)[nH]c3ccccc23)cc1 | 51.4 µM (active) | – |
| CC1=C/C(=C(/c2cc(C)c(O)c(Br)c2)c2ccccc2S(=O)(=O)O)C=C(Br)C1=O | 62.4 µM (active) | – |
